Assay results published in PubChem BioAssay AID1159580 (chemical genetic matrix, 2015).
Among all 5,500 compounds or so, about 2,000 (36%) were called active. About 18% were inconclusive and are not listed. Rule as the data show it: active = normalized growth mostly below about 0.91 (no sharp cut-off); inconclusive = no clear call, values can overlap the other calls; inactive = mostly above about 0.92. The list shows a part of the results.

Test: chemical genetic growth profiling, strain panel (AID 1159580);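 also: tested at 20 µM; growth read once vehicle control cultures reached saturation at 30 °C; 1 = growth at the plate median or of vehicle wells; lower values mean less growth of the strain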
Conditions: S. cerevisiae deletion strains, growth OD

Measured: normalized growth

CCOC(=O)c1ncn2c1CN(C)C(=O)c1cc(F)ccc1-2
inactive: locus YAL013W, strain DEP1, active compounds read low 0.994 | locus YAL021C, strain ccr4, active compounds read low 1.01 | locus YAL026C, strain drs2, active compounds read low 1.02 | locus YAL030W, strain snc1, active compounds read low 1.02 | locus YAL040C, strain CLN3, active compounds read low 1 | locus YBL061C, strain skt5, active compounds read low 1.01 | locus YBR009C, strain hhf1, active compounds read low 1.03 | locus YBR023C, strain chs3, active compounds read low 1.02 | locus YBR171W, strain sec66, active compounds read low 1.02 | locus YBR231C, strain swc5, active compounds read low 1.02 | locus YBR279W, strain paf1, active compounds read low 1.01 | locus YCL011C, strain gbp2, active compounds read low 1.01 | locus YCL016C, strain dcc1, active compounds read low 1.02 | locus YCL061C, strain MRC1 (second series), active compounds read low 1 | locus YCL061C, strain MRC1, active compounds read low 1.02 | locus YCL069W, strain vba3, active compounds read low 1.01 | locus YCR088W, strain abp1, active compounds read low 1.02 | locus YDL005C, strain med2, active compounds read low 1.02 | locus YDL040C, strain nat1, active compounds read low 1.02 | locus YDR001C, strain nth1, active compounds read low 1.02 | locus YDR069C, strain doa4, active compounds read low 1.03 | locus YDR137W, strain rgp1, active compounds read low 1 | locus YDR150W, strain NUM1, active compounds read low 1.01 | locus YDR159W, strain sac3, active compounds read low 1.03 | locus YDR195W, strain ref2 1.02 | locus YDR297W, strain sur2, active compounds read low 1.01 | locus YDR334W, strain swr1, active compounds read low 1.02 | locus YDR335W, strain msn5, active compounds read low 1.02 | locus YDR363W, strain ESC2, active compounds read low 0.997 | locus YDR392W, strain spt3, active compounds read low 0.994 | locus YEL003W, strain gim4, active compounds read low 1.02 | locus YEL037C, strain rad23, active compounds read low 1.01 | locus YEL061C, strain CIN8 (second series), active compounds read low 1.02 | locus YER002W, strain NOP16, active compounds read low 0.993 | locus YER015W, strain faa2, active compounds read low 1.01 | locus YER016W, strain bim1, active compounds read low 1.01 | locus YER111C, strain swi4, active compounds read low 1.01 | locus YER155C, strain BEM2 (second series), active compounds read low 1.01 | locus YFR010W, strain ubp6, active compounds read low 1.02 | locus YGL167C, strain pmr1, active compounds read low 1.03 | locus YGL173C, strain kem1, active compounds read low 1.02 | locus YGL227W, strain vid30, active compounds read low 1.02 | locus YGL240W, strain doc1, active compounds read low 1.04 | locus YGL253W, strain hxk2, active compounds read low 1.02 | locus YGR078C, strain PAC10, active compounds read low 1.01 | locus YHR013C, strain ard1, active compounds read low 1.03 | locus YHR027C, strain rpn1, active compounds read low 1.01 | locus YHR030C, strain SLT2, active compounds read low 0.986 | locus YHR079C, strain IRE1, active compounds read low 0.997 | locus YHR142W, strain chs7, active compounds read low 0.972 | locus YJL092W, strain hpr5, active compounds read low 1.02 | locus YJL095W, strain BCK1 (second series), active compounds read low 1.02 | locus YJL095W, strain BCK1, active compounds read low 0.997 | locus YJL115W, strain asf1, active compounds read low 1.02 | locus YJL129C, strain trk1, active compounds read low 1.01 | locus YJL154C, strain vps35, active compounds read low 1.02 | locus YJL164C, strain tpk1, active compounds read low 1.02 | locus YJL166W, strain qcr8, active compounds read low 1.03 | locus YJL187C, strain SWE1, active compounds read low 1.02 | locus YJR066W, strain TOR1, active compounds read low 0.93 | locus YJR075W, strain HOC1, active compounds read low 1 | locus YKL160W, strain elf1, active compounds read low 1.01 | locus YKR026C, strain gcn3, active compounds read low 1.01 | locus YKR091W, strain srl3, active compounds read low 1.01 | locus YLL001W, strain dnm1, active compounds read low 1.01 | locus YLL026W, active compounds read low 1.02 | locus YLL041C, strain sdh2, active compounds read low 1.02 | locus YLR027C, strain aat2, active compounds read low 1.02 | locus YLR113W, strain HOG1, active compounds read low 1.01 | locus YLR221C, strain rsa3, active compounds read low 1.02 | locus YLR258W, strain gsy2, active compounds read low 1.02 | locus YLR262C, strain YPT6 (second series), active compounds read low 1.02 | locus YLR320W, strain mms22, active compounds read low 1.03 | locus YLR342W, strain FKS1, active compounds read low 1.02 | locus YLR357W, strain rsc2, active compounds read low 1.03 | locus YLR370C, strain arc18, active compounds read low 1.02 | locus YLR384C, strain iki3, active compounds read low 1.02 | locus YML120C, strain ndi1, active compounds read low 1 | locus YMR058W, strain fet3, active compounds read low 1.02 | locus YMR125W, strain sto1, active compounds read low 1.03 | locus YMR129W, active compounds read low 1.01 | locus YMR205C, strain PFK2, active compounds read low 1.03 | locus YMR231W, strain pep5, active compounds read low 1.01 | locus YMR307W, strain GAS1, active compounds read low 0.985 | locus YNL071W, strain lat1, active compounds read low 1.01 | locus YNL175C, strain NOP13, active compounds read low 0.999 | locus YNL183C, strain NPR1, active compounds read low 0.938 | locus YNL197C, strain WHI3, active compounds read low 0.999 | locus YNL209W, strain ssb2, active compounds read low 1.02 | locus YNL224C, strain SQS1, active compounds read low 1 | locus YNL248C, strain rpa49, active compounds read low 0.992 | locus YNL322C, strain KRE1 (second series), active compounds read low 1.01 | locus YNR049C, strain mso1, active compounds read low 1.02 | locus YOR001W, strain rrp6, active compounds read low 1.01 | locus YOR070C, strain gyp1, active compounds read low 1.02 | locus YOR080W, strain dia2, active compounds read low 1.02 | locus YOR083W, strain WHI5 (second series), active compounds read low 1.03 | locus YOR083W, strain WHI5, active compounds read low 0.997 | locus YOR106W, strain vam3, active compounds read low 1.01 | locus YOR231W, strain MKK1, active compounds read low 0.983 | locus YOR265W, strain rbl2, active compounds read low 1.02 | locus YOR270C, strain vph1, active compounds read low 1.02 | locus YOR290C, strain snf2, active compounds read low 1.01 | locus YPL051W, strain arl3, active compounds read low 1.01 | locus YPL055C, strain LGE1, active compounds read low 1.01 | locus YPL078C, strain atp4, active compounds read low 1 | locus YPL106C, strain sse1, active compounds read low 1.04 | locus YPL240C, strain hsp82, active compounds read low 1 | locus YPL256C, strain CLN2, active compounds read low 0.973
